According to the OligoGym collection:
Note: reference of the scale not given here.

What follows are sequences tested against FAN1 (assay: pooled miR-30 sensor sort-seq; sequence = guide strand). Conditions: shRNA.
TTGCTGATTGATAAGCTTCTAC showed a sensor-assay potency score (higher = more potent) of -0.452. Work on TTTTTGAGAACTGTTCTCCAAA yielded a sensor-assay potency score (higher = more potent) of -0.862. Work on ATAACTTCTGACCAGTAGCTGA yielded a sensor-assay potency score (higher = more potent) of -0.771. Work on TTCTTTGATACACTCTTGCTTT yielded a sensor-assay potency score (higher = more potent) of -0.307. In the case of TTGGTCATCTTAATCCAGCTTA, the sensor-assay potency score (higher = more potent) is reported as 0.33. For TAACATGATCGCATTATCTGAG, the sensor-assay potency score (higher = more potent) was 0.286. TTGAACTTTTTACAGCTCGGAG was tested, and the sensor-assay potency score (higher = more potent) was -1.04. Sequence TTTCACATCTTGCACAGCCATT has a sensor-assay potency score (higher = more potent) of -1.51. For TTGACCAACAGGACTGTTGAAA, the sensor-assay potency score (higher = more potent) was -0.462. For TAAGCAACTGTCATCCTGCAGA, the sensor-assay potency score (higher = more potent) was 0.0838. TTACATATAACTTCTGACCAGT was tested, and the sensor-assay potency score (higher = more potent) was 0.259.

The sequences below were run against FANCF in the same assay as above. Conditions: shRNA.
With TAGAACTTTATCTTTCAGAGGT the sensor-assay potency score (higher = more potent) was 0.316. Sequence TTGGGTTCTCTCTATAGCCATT has a sensor-assay potency score (higher = more potent) of -1.39. Sequence TTCATCAGAGAGTCCTCCTGGA has a sensor-assay potency score (higher = more potent) of 0.554. For TTGAAACCTATTGTGCAACTCC, the sensor-assay potency score (higher = more potent) was 0.168. With AAGAGGTCTGTCCAGATGCTAA the sensor-assay potency score (higher = more potent) was -1.55. For TTGGAGTGTCTCCTCATCGGCG, the sensor-assay potency score (higher = more potent) was -0.931. For TTTTGTAAACTATATATTCTAT, the sensor-assay potency score (higher = more potent) was -0.511. For ATAGACAGGAGACAGCGCTGGG, the sensor-assay potency score (higher = more potent) was -0.33. TTTCTGAAGGTCATAGTGCAAA gave a sensor-assay potency score (higher = more potent) of -1.33. In the case of TTTGGGTTCTCTCTATAGCCAT, the sensor-assay potency score (higher = more potent) is reported as -1.05. Work on TATCTTTCAGAGGTGGAGGGGC yielded a sensor-assay potency score (higher = more potent) of -0.0769. For TGGAAGTTCGCTAATCCCGGAA, the sensor-assay potency score (higher = more potent) was -0.728. Work on TACTTCAAAATCTCCATCCTGC yielded a sensor-assay potency score (higher = more potent) of 0.811. ATGTGCACCGCAGACCGCCGGC was tested, and the sensor-assay potency score (higher = more potent) was -1.25. For TTCAAAATCTCCATCCTGCGCT, the sensor-assay potency score (higher = more potent) was 0.034. With TAGACAGGAGACAGCGCTGGGT the sensor-assay potency score (higher = more potent) was -0.533. Sequence TGACAGAGGCTTTGAAACCTAT has a sensor-assay potency score (higher = more potent) of -1.18. In the case of TCTATAGCCATTGAAGCGCAGC, the sensor-assay potency score (higher = more potent) is reported as -1.1. Sequence TCTCTTGGAGTGTCTCCTCATC has a sensor-assay potency score (higher = more potent) of -1.11.
